{"source": "the supplement of paper PMC10941209"}
{"system": "Toxoplasma gondii RH 2F1 tachyzoites (intracellular in HFF)", "test": "parasite survival relative to DMSO control; higher = less antiparasitic activity, active = 20 or less", "conditions": "1 µM; 72 h", "in_short": "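Intracellular Toxoplasma gondii RH-2F1 tachyzoites, which express β-galactosidase, were grown in HFF cells (5 × 10^3 cells/well, 96-well plates) infected with 5 × 10^3 parasites in D2 medium for 3 h, then treated with compound at 1 μM for 72 h at 37°C in 5% CO2. Cells were lysed for 15 min, then CPRG was added and absorbance read at 570 nm after 30 min. Survival is the signal as a percentage of DMSO-treated infected controls, from 2 or more biological replicates.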"}
{"smiles": "N=C(N)NCCCCC(=O)Nc1cc(C(F)(F)F)cc(NC(=O)c2cc(C(=O)Nc3cc(C(F)(F)F)cc(NC(=O)CCCCNC(=N)N)c3O[C@@H]3CCNC3)ncn2)c1O[C@@H]1CCNC1", "parasite survival": "58.7% (inactive)"}
{"smiles": "Cc1cc(CCCOc2c(C)cc(-c3noc(C(F)(F)F)n3)cc2C)on1", "parasite survival": "67.2% (inactive)"}
{"smiles": "O=C(O)c1cc(-c2ccccc2)nc2ccccc12", "parasite survival": "67.9% (inactive)"}
{"smiles": "CCCC(=O)OCCc1ccccc1", "parasite survival": "57% (inactive)"}
{"smiles": "C[C@H](Cn1cnc2c(N)ncnc21)OCP(=O)(O)O", "parasite survival": "76.3% (inactive)"}
{"smiles": "O=C(/C=C/n1cnc(-c2cc(C(F)(F)F)cc(C(F)(F)F)c2)n1)NNc1cnccn1", "parasite survival": "20.8% (inactive)"}
{"smiles": "C[C@@H](NC(=O)c1cccc(-c2cnc(-c3cc4ccccc4cn3)[nH]2)c1)c1ccc(F)cc1", "parasite survival": "11.6% (active)"}
{"smiles": "Nc1nc(O)c(Br)c(-c2cccc(Cl)c2)n1", "parasite survival": "63.8% (inactive)"}
{"smiles": "Cc1cc(-c2ccccc2)c(C(=O)C(=O)Nc2ccc(N3CCN(c4ncc(F)cn4)CC3)cc2)n1C", "parasite survival": "9.71% (active)"}
{"smiles": "O=C(O)c1cc(-c2ccc(Br)cc2)nc2ccc(Cl)cc12", "parasite survival": "72.8% (inactive)"}
{"smiles": "C[C@H](NC(CC(=O)c1ccccc1C(F)(F)F)C(=O)O)c1ccccc1", "note": "(stereo not given in full)", "parasite survival": "63% (inactive)"}
{"smiles": "O=C(N[C@H](Cc1cccc2ccccc12)C(=O)NCCc1c[nH]cn1)C1Cc2ccccc2C1", "parasite survival": "33.7% (inactive)"}
{"smiles": "CCc1oc2ccccc2c1C(=O)c1ccc(O)cc1", "parasite survival": "29.1% (inactive)"}
{"smiles": "COc1c(F)c(F)cc2c(=O)c(C(=O)O)cn(C3CC3)c12", "parasite survival": "63.8% (inactive)"}
{"smiles": "CC[C@H](NC(=O)[C@H](C)NC)C(=O)N1C[C@@H](O)C[C@H]1Cc1c(-c2[nH]c3cc(F)ccc3c2C[C@@H]2C[C@H](O)CN2C(=O)[C@H](CC)NC(=O)[C@H](C)NC)[nH]c2cc(F)ccc12", "parasite survival": "8.15% (active)"}
{"smiles": "CCCCCCCc1[nH]c2ccccc2c(=O)c1O", "parasite survival": "49% (inactive)"}
{"smiles": "O=C(O)c1ccccc1Sc1ncnc2sc3c(c12)CCC3", "parasite survival": "44.2% (inactive)"}
{"smiles": "CSc1ccc2c(c1)C(N1CCN(C)CC1)Cc1ccccc1S2", "note": "(stereo not given)", "parasite survival": "34.5% (inactive)"}
{"smiles": "OCCCCn1cnc2c(O)nc(NCc3ccc(Cl)c(Cl)c3)nc21", "parasite survival": "59.7% (inactive)"}
{"smiles": "O=C(NC(=O)N1CCCc2ccccc21)c1ccc(Cl)cc1Cl", "parasite survival": "55.9% (inactive)"}
{"smiles": "Clc1cc2nc(C3CCNCC3)n(Cc3ccc(CNCCc4c[nH]cn4)cc3)c2cc1Cl", "parasite survival": "66.5% (inactive)"}
{"smiles": "CCC(C)n1ncn(-c2ccc(N3CCN(c4ccc(OCC5COC(Cn6cncn6)(c6ccc(Cl)cc6Cl)O5)cc4)CC3)cc2)c1=O", "note": "(stereo not given)", "parasite survival": "3.93% (active)"}
{"smiles": "O=C(NCc1ncc(C(F)(F)F)cc1Cl)c1c(Cl)cccc1Cl", "parasite survival": "45.4% (inactive)"}
{"smiles": "COC(=O)Nc1nc2cc(Sc3ccccc3)ccc2[nH]1", "parasite survival": "25.4% (inactive)"}
{"smiles": "O=C(O)CSc1cc(NS(=O)(=O)c2cccc3cccnc23)c2ccccc2c1O", "parasite survival": "60.2% (inactive)"}
{"smiles": "CCCCSc1nc(N)c2[nH]c(=O)c(=O)n(Cc3ccccc3)c2n1", "parasite survival": "26.1% (inactive)"}
{"smiles": "CC(=O)Oc1ccccc1C(=O)Nc1ncc([N+](=O)[O-])s1", "parasite survival": "75.8% (inactive)"}
{"smiles": "FC(F)(F)Oc1ccc(Nc2ccc3cccc(Cl)c3n2)cc1", "parasite survival": "41.4% (inactive)"}
{"smiles": "O=C(c1ccccc1)N1CCN(c2ccccc2NC(=O)C(Cl)(Cl)Cl)CC1", "parasite survival": "63.4% (inactive)"}
{"smiles": "COc1ccc(-n2cnc3cc(NCc4ccco4)ccc32)cc1", "parasite survival": "35% (inactive)"}
{"smiles": "COc1cc(C)c2c(Oc3cccc(C(F)(F)F)c3)c(OC)cc(NC(C)CCCN)c2n1", "note": "(stereo not given)", "parasite survival": "27.2% (inactive)"}
{"smiles": "O=C(CC1Sc2ncnn2C1=O)Nc1ccc(Br)cc1", "note": "(stereo not given)", "parasite survival": "28.1% (inactive)"}
{"smiles": "Cc1cc(CCOc2c(C)cc(-c3nnn(C)n3)cc2C)on1", "parasite survival": "65.1% (inactive)"}
{"smiles": "CO/N=C(\\C(=O)N[C@@H]1C(=O)N2C(C(=O)OCOC(=O)C(C)(C)C)=C(/C=C\\c3scnc3C)CS[C@H]12)c1csc(N)n1", "parasite survival": "54.4% (inactive)"}
{"smiles": "Cc1onc(-c2ccccc2)c1-c1ccc(S(N)(=O)=O)cc1", "parasite survival": "74% (inactive)"}
{"smiles": "CCCCc1ccc(S(=O)(=O)Nc2cc(C)on2)cc1", "parasite survival": "39.1% (inactive)"}
{"smiles": "O=c1[nH]c(=O)n(Cc2cccc(Oc3ccccc3)c2)cc1Nc1ccccc1", "parasite survival": "60.3% (inactive)"}
{"smiles": "O=C(N[C@H](CCS)C(=O)N[C@H](Cc1ccccc1)C(=O)O)c1cc2ccccc2[nH]1", "parasite survival": "45.8% (inactive)"}
{"smiles": "Cc1[nH]c2ccccc2c1CC(=O)N[C@@H](Cc1ccccc1)C(=O)N(C)c1ccccc1", "parasite survival": "83.1% (inactive)"}
{"smiles": "NC[C@H]1OB(O)c2c(OCCCO)cccc21", "parasite survival": "54.2% (inactive)"}
